Drawing on PubChem BioAssay (Tox21), this text covers Potency for 26 compounds.

Test [1] is described as follows: qHTS RealTime-Glo MT Cell Viability Assay in HEK293 cells - 0 hour (AID 1224880). Further: nearly all actives have a fitted effect of over 45% in size. Further: potency means the concentration at half of the fitted maximal effect. In a few lines: (§1)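 600 cells/well were plated with the nonlytic NanoLuc/prosubstrate reagent, pre-incubated 5 h, then given 23 nL of compound in DMSO. Incubation at 37 C for 40 h, with luminescence from viable-cell-reduced substrate read repeatedly from 0 h.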
Test [2] can be described thus: A CellTox Green Cytotoxicity Assay to monitor cytotoxicity in HEK293 cells - 32 hour (AID 1224881). Further: nearly all actives have a fitted effect of over 40% in size. Further: potency means the concentration at half of the fitted maximal effect. In a few lines: (§2)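 HEK293 cells, 600/well, were preincubated 5 hours and then exposed to compounds at 37 C for up to 40 hours. A cell-impermeant cyanine dye staining dead-cell DNA was read by fluorescence at 0, 8, 16, 24, 32 and 40 h time points.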
Test [3] in a line: A CellTox Green Cytotoxicity Assay to monitor cytotoxicity in HepG2 cells - 0 hour (AID 1224882). Further: nearly all actives have a fitted effect of over 35% in size. In a few lines:
(§3)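 HepG2 cells, 600/well, preincubated 5 h with CellTox Green dye, then exposed to Tox21 compounds in DMSO at 37 C for up to 40 h. Dead-cell DNA fluorescence read at the indicated time point.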

Test [4] is described as follows: A CellTox Green Cytotoxicity Assay to monitor cytotoxicity in HEK293 cells - 8 hour (AID 1224884). Further: nearly all actives have a fitted effect of over 35% in size. In short, it runs like this: as §2
A short description of test [5]: qHTS RealTime-Glo MT Cell Viability Assay in HepG2 cells - 16 hour (AID 1224885). Further: nearly all actives have a fitted effect of over 50% in size. Further: potency means the concentration at half of the fitted maximal effect. In short, it runs like this: (§4)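 Compound treatment began 5 h after plating HepG2 cells (600/well) with NanoLuc luciferase and prosubstrate. Plates stayed at 37 C for 40 h; luminescence was captured at six time points, 0 h through 40 h.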
Test [6] can be described thus: qHTS RealTime-Glo MT Cell Viability Assay in HEK293 cells - 24 hour (AID 1224886). Further: nearly all actives have a fitted effect of over 50% in size. Further: potency means the concentration at half of the fitted maximal effect. In short, it runs like this:
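Quantitative high-throughput screen of the Tox21 10K library in HEK293: cells and RealTime-Glo reagents plated together, compound added at 5 h, luminescence monitored through 40 h at 37 C.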
Background: In qHTS, concentration-response curves come from the screen itself.

A short description of test [7]: qHTS RealTime-Glo MT Cell Viability Assay in HEK293 cells - 8 hour (AID 1224887). Further: nearly all actives have a fitted effect of over 50% in size. Further: potency means the concentration at half of the fitted maximal effect. In a few lines: as §1
Test [8] can be described thus: A CellTox Green Cytotoxicity Assay to monitor cytotoxicity in HEK293 cells - 16 hour (AID 1224888). Further: nearly all actives have a fitted effect of over 35% in size. In short, it runs like this: as §2
Test [9] in a line: qHTS RealTime-Glo MT Cell Viability Assay in HepG2 cells - 0 hour (AID 1224889). Further: nearly all actives have a fitted effect of over 50% in size. Further: potency means the concentration at half of the fitted maximal effect. In a few lines: as §4
Test [10] can be described thus: A CellTox Green Cytotoxicity Assay to monitor cytotoxicity in HepG2 cells - 32 hour (AID 1224883). Further: nearly all actives have a fitted effect of over 50% in size. Further: potency means the concentration at half of the fitted maximal effect. In short, it runs like this:
as §3

Unmarked numbers belong to inactive results. Records with an inconclusive call do not appear. The source made the active and inactive calls. The call rests on the fitted dose curve; in most records, active means well fitted curve in the direction sought with a large enough effect in the repeat runs; inconclusive means weak or mixed curves; inactive means no such curve, though single readings can be large; an effect the other way counts as inactive or inconclusive.

On to `O=C(CCCCCCCCC#CI)Oc1ccccc1`, for which the Potency entry in [1], in [2], in test [3], in test [4], in [6] and in test [7] was “inactive” throughout. For the same compound, the Potency result in [8] and in test [9] was “inactive” in each case. For the same compound, the Potency in test [5] was 15.1 µM (active).
`O=[N+]([O-])c1cccc(S(=O)(=O)NCCNS(=O)(=O)c2cccc([N+](=O)[O-])c2)c1`: the Potency result in [1], in test [2], in test [3], in test [4], in [5] and in test [6] was “inactive” throughout. Also, the Potency result in test [7], in [8] and in test [9] was “inactive” in each case.
On to `CC(=O)N(c1onc(C)c1C)S(=O)(=O)c1ccc(N)cc1`, for which the Potency result in test [1], in [2], in test [3], in [4], in test [5] and in test [6] was “inactive” each time. Further, the Potency entry in test [7], in [8] and in test [9] was “inactive” in each case.
Regarding `CCOCCn1c(C2CCN(CCc3ccc(C(C)(C)C(=O)O)cc3)CC2)nc2ccccc21`, the Potency result in test [1], in [2], in test [3], in test [4], in [5] and in test [6] was “inactive” throughout. In addition, the Potency entry in test [7], in test [8] and in [9] was “inactive” throughout.
In the case of `O=C(OCCOCCO)c1ccccc1Nc1cccc(C(F)(F)F)c1`, the Potency result in test [1], in test [2], in test [3], in test [4], in test [5] and in test [6] was “inactive” each time. Also, the Potency result in test [7], in [8] and in [9] was “inactive” each time.
Consider `CCNC(=O)N1CCN(CCCC(c2ccc(F)cc2)c2ccc(F)cc2)CC1`, for which the Potency result in [1], in test [2], in test [3], in test [4], in [5] and in test [8] was “inactive” throughout. Further, the Potency entry in test [9] is “inactive”. Further, the Potency in test [6] and in test [7] was 16.9 µM (active) in each case.
On to `CCCCCCCCCCOS(=O)(=O)O`, for which the Potency entry in test [1], in [2], in test [3], in test [4], in test [5] and in test [6] was “inactive” each time. Moreover, the Potency entry in test [7] and in test [9] was “inactive” in each case.
As for `CCC(C)=O`, the Potency entry in test [1], in test [2], in test [3], in test [4], in [5] and in [6] was “inactive” throughout. The Potency result in [7], in test [8] and in test [9] was “inactive” each time.
Consider `OC/C(Br)=C(\Br)CO`, for which the Potency entry in test [1], in test [3], in test [10], in [4], in [5] and in test [6] was “inactive” throughout. In addition, the Potency result in [7], in test [8] and in test [9] was “inactive” each time.
Consider `CSc1ccc(Oc2ccc(S(N)(=O)=O)cc2CN(C)C)cc1C`, for which the Potency entry in test [2], in test [3], in test [4], in [5] and in test [9] was “inactive” each time. Moreover, the Potency in test [6] is 49 µM (active).
`O=C(c1ccc(O)cc1)c1ccc(Cl)cc1`: the Potency result in [1], in test [3], in test [10], in test [4], in [5] and in test [9] was “inactive” throughout. Further, in test [6], the Potency was 22.3 µM (active).
Take `CC(=O)OCC(=O)[C@H]1CC[C@H]2[C@@H]3CCC4=CC(=O)CC[C@]4(C)[C@H]3CC[C@]12C`: the Potency in [1] was 9.52 µM (active). Further, the Potency result in [3], in test [4], in [5] and in test [8] was “inactive” in each case.
`CCCCCCCCCCCC[N+](C)(C)CC(=O)[O-]`: the Potency result in [1], in test [3], in test [5], in test [6], in test [7] and in test [9] was “inactive” throughout.
For `Nc1ccc(S(=O)(=O)O)c(N)c1`, the Potency result in test [1], in test [3], in test [10], in test [5], in test [6] and in test [7] was “inactive” each time. Moreover, the Potency result in test [9] was “inactive”.
On to `CCCCC(=O)O[C@]1(C(=O)CO)CC[C@H]2[C@@H]3CCC4=CC(=O)CC[C@]4(C)[C@H]3[C@@H](O)C[C@@]21C`, for which the Potency entry in [2], in test [3], in test [10], in test [4], in [5] and in [6] was “inactive” throughout. Besides, the Potency result in [7] and in test [8] was “inactive” each time. Also, the Potency in [9] was 9.52 µM (active).
In the case of `CC1=C(/C=C/C(C)=C\C=C\C(C)=C\C(=O)O)C(C)(C)CCC1`, the Potency entry in test [1], in test [3], in [4], in test [6], in [7] and in test [8] was “inactive” throughout. Further, in [9], the Potency result is “inactive”.
For the compound `CC1=CC(O)CC(C)(C)C1` (configuration not stated), the Potency result in test [1], in test [3], in test [10], in test [4], in [5] and in test [6] was “inactive” each time. Also, the Potency result in test [7] and in test [8] was “inactive” throughout.
As to `CC(=O)OCC(=O)[C@@]12OC(C)(C)O[C@@H]1C[C@H]1[C@@H]3C[C@H](F)C4=CC(=O)C=C[C@]4(C)[C@@]3(F)[C@@H](O)C[C@@]12C`, the Potency was 26.8 µM (active) in [2] and 2.68 µM (active) in test [9]. For the same compound, the Potency entry in [3], in test [10], in test [4], in [5], in test [6] and in [7] was “inactive” throughout. Also, the Potency result in test [8] is “inactive”.
With `CCCCC1C(=O)N(c2ccccc2)N(c2ccc(O)cc2)C1=O` (configuration not stated), the Potency result in test [1], in [3], in [4], in test [8] and in [9] was “inactive” throughout. Also, the Potency in [10] is 10.7 µM (active).
Regarding `CCCCCCCCCCCC[N+](C)(C)CCCS(=O)(=O)[O-]`, the Potency entry in test [1], in test [3], in test [10], in [5], in [6] and in test [7] was “inactive” each time. Moreover, the Potency entry in test [9] is “inactive”.
For `CC1(C)C2=CCCC(C)(C)[C@]23CC[C@H]1C3`, the Potency in test [1] is 24.5 µM (active); in [9] it was 34.7 µM (active). For the same compound, the Potency entry in test [3], in test [4], in test [5], in test [6], in [7] and in test [8] was “inactive” each time.
For `O=C1NCCN1`, the Potency result in test [1], in [3], in test [10], in [4], in test [5] and in test [6] was “inactive” in each case. For the same compound, the Potency result in [7] and in test [9] was “inactive” in each case.
`Oc1ccc(Nc2ccccc2)cc1`: the Potency result in test [3], in [10], in [4] and in test [8] was “inactive” throughout. Moreover, the Potency in test [6] is 21.9 µM (active); in test [7], 17.4 µM (active).
For `C/C=C/C=C/CCCCCCCO`, the Potency result in test [1], in test [3], in [10], in test [4], in [5] and in test [6] was “inactive” each time. For the same compound, in test [8], the Potency entry was “inactive”. In [9], the Potency is 13.8 µM (active).
Consider `CCCCCCCCCCCC(=O)[O][Sn]([CH2]CCC)([CH2]CCC)[O]C(=O)CCCCCCCCCCC`, for which the Potency result in test [1], in test [3], in [4], in test [7], in test [8] and in test [9] was “inactive” each time. The Potency was 19 µM (active) in test [10] and 7.56 µM (active) in [6].
`CO[C@H]1C=CO[C@@]2(C)Oc3c(C)c(O)c4c(O)c(c5c(c4c3C2=O)=NC2(CCN(CC(C)C)CC2)N=5)NC(=O)/C(C)=C\C=C/[C@H](C)[C@H](O)[C@@H](C)[C@@H](O)[C@@H](C)[C@H](OC(C)=O)[C@@H]1C`: the Potency entry in test [2], in test [3], in [4], in test [8] and in test [9] was “inactive” in each case. For the same compound, the Potency in [10] was 47.9 µM (active); in [6] it was 38.1 µM (active).
